# Source: PubChem BioAssay
# TDP1 block: qHTS Assay for Inhibitors of Tyrosyl-DNA Phosphodiesterase (TDP1). Tyrosyl-DNA phosphodiesterase 1 (Homo sapiens), Q9NUW8. recombinant TDP1, AlphaScreen DNA substrate cleavage. Potency, µM (series often up to 130 µM), hits mostly inhibitors. 350,000 tested, 0.28% active. AID 485290, 2010; also: nearly all actives have a fitted effect of over 40% in size
# Target sequence (Q9NUW8 whole entry, looked up): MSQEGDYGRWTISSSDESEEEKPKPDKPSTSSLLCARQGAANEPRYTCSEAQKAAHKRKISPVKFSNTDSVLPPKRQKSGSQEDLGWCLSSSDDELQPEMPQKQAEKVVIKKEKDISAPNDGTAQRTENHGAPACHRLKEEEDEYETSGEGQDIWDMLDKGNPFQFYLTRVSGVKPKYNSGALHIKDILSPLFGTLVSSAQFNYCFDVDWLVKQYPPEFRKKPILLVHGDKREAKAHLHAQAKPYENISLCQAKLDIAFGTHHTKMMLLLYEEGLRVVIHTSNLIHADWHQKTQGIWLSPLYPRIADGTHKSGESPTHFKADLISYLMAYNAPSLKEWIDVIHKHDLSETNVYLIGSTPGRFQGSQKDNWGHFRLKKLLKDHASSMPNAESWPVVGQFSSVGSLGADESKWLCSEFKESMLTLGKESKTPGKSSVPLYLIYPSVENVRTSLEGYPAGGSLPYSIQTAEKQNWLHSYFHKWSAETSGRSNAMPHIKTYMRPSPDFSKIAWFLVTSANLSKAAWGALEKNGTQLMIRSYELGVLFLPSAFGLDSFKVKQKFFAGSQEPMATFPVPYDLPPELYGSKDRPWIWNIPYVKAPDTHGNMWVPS
#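 Compounds were preincubated with Tdp1 (1 nM final) for 15 min at room temperature before substrate (15 nM final) started a 5 min reaction; beads (10 ug/ml final) were then added for 10 min before AlphaScreen detection.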
# TDP1 cell CPT: qHTS for Inhibitors of human tyrosyl-DNA phosphodiesterase 1 (TDP1): qHTS in cells in presence of CPT; chicken DT40 Tdp1-/-;hTDP1 cells + 20 nM CPT, ATP luminescence, 48 h; Potency, µM (titrated, usually from 46.2 µM), usual class: inhibitors; 420,000 tested, 12% active; also: nearly all actives have a fitted effect of over 55% in size
#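 Chicken DT40 Tdp1-/- cells stably complemented with human TDP1 were seeded at 400 cells/well in medium containing 20 nM camptothecin, exposed to pin-transferred compounds, and grown at 37 °C for at least 48 hr. Viability was read as ATP luminescence.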
# IL-1B inflam inh: qHTS for Inhibitors of Inflammasome Signaling: IL-1-beta AlphaLISA Primary Screen | THP-1 LPS/ATP IL-1B secretion, AlphaLISA, 16 h; active compounds read low | activity change, % at 57.5 µM | 360,000 tested, 4.7% active; in the data active = activity change below about -50%; inconclusive = mostly about -30% to -49%
#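 Secreted IL-1B measured by AlphaLISA bead assay after 16 h compound exposure of THP-1 cells; compounds (final up to 57.5 uM) added 1 h before LPS (250 ng/mL) and ATP (1.25 mM) stimulation; lower signal means less secretion.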
# Giardia killer: Small Molecules that selectively kill Giardia lamblia: qHTS; Giardia lamblia trophozoite viability; 340,000 tested, 0.15% active; activity change, % at 7.66 µM, hits read low; AID 540267, 2011; in the data active = activity change below about -80%; inconclusive = between about -30% and that limit;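 also: parasites exposed to compound for two days anaerobically before the ATP read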
#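 Giardia lamblia trophozoites (100 cells/well) were incubated with compounds for 48 h at 37 deg C under anaerobic conditions. Viability was read as ATP content by one-step luminescence after 15-30 min at room temperature.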
# TDP1 cell noCPT: qHTS for Inhibitors of human tyrosyl-DNA phosphodiesterase 1 (TDP1): qHTS in cells in absence of CPT. DT40 Tdp1-/- hTDP1 cells, no CPT, ATP luminescence, 48 h. Potency, µM (titrated, usually from 46.2 µM), actives largely listed as inhibitors. 420,000 tested, 15% active. AID 686978, 2013; also: nearly all actives have a fitted effect of over 55% in size
#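 A cellular qHTS used chicken DT40 cells lacking endogenous Tdp1 but carrying stably transfected human TDP1. Compounds were applied without camptothecin, and cell growth kinetics were judged by ATP-dependent luminescence after ≥48 hr.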
# ELG1 DNA repair: qHTS screen for small molecules that inhibit ELG1-dependent DNA repair in human embryonic kidney (HEK293T) cells expressing luciferase-tagged ELG1; AID 504467, 2011; 330,000 tested, 2.3% active; Potency, µM (highest dose often 46.1 µM), most hits filed as inhibitors; HEK293T ELG1-luciferase reporter, luminescence, 16 h; DNA damage induced by 5-fluorouridine; also: nearly all actives have a fitted effect of over 55% in size
#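 Cells (2,000 per well) received 5-fluorouridine plus test compound or DMSO and were incubated 16 hr at 37 °C, 5% CO2. Luciferase activity was read by luminescence 30 min after ONE-Glo addition; signal suppression marked inhibition of damage-induced ELG1 function.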
# A number is an active result; . = inactive; ? = inconclusive; / = no result given; [ ] = another dose, or the depositor's remark. A selection: hits, their analogues and other compounds. The true share with any hit is near 19%. Unless noted, calls follow the shape of the dose curve; as a rule, active = well fitted curve in the direction sought with a large enough effect; inconclusive = small, poorly fitted or top-dose-only effect, or another doubt; inactive = no such curve, though single readings can be large; an effect the other way counts as inactive or inconclusive.
SMILES,TDP1 block,TDP1 cell CPT,IL-1B inflam inh,Giardia killer,TDP1 cell noCPT,ELG1 DNA repair
COc1ccc(Cl)cc1Nc1nc(-c2sc(NC(=O)C(C)(C)C)nc2C)cs1,.,5.17µM,.,.,3.66µM,?
COc1ccccc1Cc1c(-c2ccc(F)cc2)nc2c(C)cc(Br)cn12,/,?,.,/,?,/
O=C(Nc1ccncc1)Nc1cccc(Cl)c1,.,?,.,.,.,?
CCc1ccc(NC(=S)N2CCCC(C(F)(F)F)C2)cc1 (stereo not given),.,.,?,.,.,?
S=c1nc(NCc2cccc(Cl)c2)c2ccccc2[nH]1,/,.,.,.,.,.
Cc1ccc(NS(=O)(=O)c2c(C)nc3sc(C)c(C)n3c2=O)cc1F,?,11.6µM,/,/,14.6µM,/
CN(C)S(=O)(=O)c1ccc(C(=O)NCc2nnc(SCC(=O)N3CCCC3)o2)cc1,.,.,.,.,.,.
CC(C)(C)CC(C)(C)SSc1n[nH]c(=S)s1,/,?,-73,.,?,/
c1ccc2nccnc2c1,/,0.79µM,/,/,1.1µM,/
Cc1cccc(C)c1NC(=O)c1cn(-c2ccccc2)nc1-c1ccccc1,.,.,.,.,?,?
Cc1[nH]n(-c2ccccc2)c(=O)c1N=Nc1ccc2c(c1)OCCO2,.,?,.,.,?,?
O=C1CCCC(O)=C1C(C#Cc1ccccc1)C1=C(O)CCCC1=O,.,3.66µM,-98.9,.,5.17µM,.
CC1(C)CC(NC(=O)c2coc(=O)c(Br)c2)CC(C)(C)N1,.,0.326µM,.,.,0.517µM,?
Clc1ccccc1-c1nccc(-n2ccnc2)n1,/,.,/,/,.,/
CCCCCCn1cc(CN2CC(N3CCN(CCN(C)C)CC3)CS2(=O)=O)nn1 (stereo not given),/,.,.,/,.,/
CC(C)C(C(=O)O)N1C(=O)/C(=C/c2ccc(Br)cc2)SC1=S (stereo not given),.,/,/,/,/,/
Cc1ccccc1NC(=O)C1CCN(c2cc(-c3ccccc3)nc3ncnn23)CC1,.,15µM,?,.,21µM,15µM
CC(C(=O)OCC(=O)c1ccc([N+](=O)[O-])cc1)N1C(=O)C2C3CCC(C3)C2C1=O (stereo not given),.,16µM,.,.,?,.
CC1(CC(=O)Nc2ccccc2)NC(=S)N(c2ccccc2)N1 (stereo not given),.,.,.,.,.,?
CCOc1ccc(CCNC(=O)C2CCCN(c3nnc(C)c4c(C)n(-c5ccccc5)nc34)C2)cc1 (stereo not given),.,20.6µM,/,/,?,/
Nc1c(-c2ccc(Cl)cc2)cnc2c(-c3ccccc3)cnn12,/,.,.,.,.,?
CCc1nc2c(OCc3ccc(F)c(F)c3)cccn2c1N(C)C(=O)c1ccc(C)cc1,/,23.1µM,.,/,9.2µM,/
C=CCOc1c(Cl)cc(C(=S)N2CCCC2)cc1OCC,/,5.8µM,.,.,7.3µM,.
CCNc1ccc(Br)cc(C(=O)/C=C/c2ccc(Cl)cc2Cl)c1=O,.,10µM,-98,.,9.2µM,?
C(C#CCCCCCCCCC[n+]1ccccc1)#CCCCCCCCCC[n+]1ccccc1,.,3.26µM,-94.9,.,3.26µM,18.3µM
SMILES,TDP1 block,TDP1 cell CPT,IL-1B inflam inh,Giardia killer,TDP1 cell noCPT,ELG1 DNA repair
COc1ccccc1Cc1c(-c2ccc(Cl)cc2)nc2ccc(Br)cn12,/,21µM,.,/,?,/
COc1ccc(S(=O)(=O)N2CCN(c3cc(-c4ccccc4)nc4ncnn34)CC2)cc1,.,21µM,-69,.,16µM,21µM
O=C(N=C1N=C2C=CC=CN2Cc2ccccc21)c1ccc(S(=O)(=O)N2CCOCC2)cc1,.,.,.,.,?,?
COc1ccc(NC(=O)c2oc3ccccc3c2NC(=O)Cc2coc3ccc(C)cc23)cc1,.,.,/,/,?,/
COc1ccc(C(=O)Nc2ccccc2-c2nc3ccccc3s2)c(OC)c1,.,18µM,/,/,16µM,/
Cc1ccc(C)c(Cn2c3ccccc3c3cnn(CC(=O)NCCCc4ccccc4)c(=O)c32)c1,.,?,/,/,9.2µM,/
CC1CCCCC1NC(=O)CN1C(=O)CSc2cc(S(=O)(=O)N3CCCCCC3)ccc21 (stereo not given),.,?,.,.,21µM,?
Nc1ccc(C=Cc2ccc(N)cc2)cc1,/,21µM,.,/,18µM,/
Cc1ccc(-c2n[nH]c(=S)n2/N=C/c2ccncc2)cc1,.,.,.,.,?,.
Cc1ccc(Cl)cc1NC(=O)c1cc2c(=O)n3cccc(C)c3nc2n1C,.,0.58µM,/,/,0.52µM,/
COc1ccccc1CNc1nc(NCc2cnc(C)cn2)c2sccc2n1,/,?,.,/,?,/
O=C(NC1CCCC1)c1cc(-c2ccccc2)nc2ccccc12,.,.,.,.,?,.
COC(=O)C1CCN(C(c2ccccc2)c2sc3nc(-c4ccco4)nn3c2O)CC1 (stereo not given),.,.,/,/,.,/
Cc1ccc(N2CC(C(=O)Nc3ccc(S(=O)(=O)N4CCCC4)cc3)CC2=O)cc1 (stereo not given),.,.,.,.,.,.
COc1ccc(N2Cc3cccc(C(=O)N4CCN(C(=O)c5ccco5)CC4)c3C2=O)cc1,11.2µM,.,.,.,.,.
Cc1ccc(C)c(S(=O)(=O)NCc2ccc(C(=O)N3CCCCC3C)cc2)c1 (stereo not given),.,?,.,.,23.1µM,?
O=C(O)c1sc2cc(C(F)(F)F)cnc2c1-c1ccccn1,.,.,.,.,.,.
O=C1c2ccccc2NC(c2ccc(Br)s2)N1O (stereo not given),/,10.3µM,.,.,11.6µM,/
COC(=O)c1cccc(NC(=O)CC2C(=O)NCCN2C(=O)Nc2cc(C)cc(C)c2)c1 (stereo not given),.,.,-62,.,.,.
OC(COC(c1ccccc1)c1ccccc1)CN1CCOCC1 (stereo not given),.,?,.,.,?,.
COc1ccc(C(C(=O)Nc2ccc(C(C)C)cc2)N(C)C(=O)c2ccc(=O)[nH]c2)cc1 (stereo not given),.,?,.,.,?,.
CCOC(=O)C1(Cc2cccc(Cl)c2)CCCN(C(=O)c2cc(C)on2)C1 (stereo not given),.,18µM,.,.,21µM,?
COc1cc(CN2CCC3(CCC(CNC(=O)c4ccccc4)O3)CC2)cc(OC)c1 (stereo not given),/,10µM,/,/,?,/
Cc1cc2cc(C(c3nnnn3Cc3ccco3)N3CCCCC3)c(=O)[nH]c2cc1C (stereo not given),.,.,.,.,.,.
CCOC(=O)C1=C(C)N=c2s/c(=C\c3cc(OC)c(OC)c(OC)c3)c(=O)n2C1/C=C/c1ccccc1 (stereo not given),.,.,.,.,?,.
